{
  "source": "PubChem BioAssay AID720518",
  "about": "(National Center for Advancing Translational Sciences (NCATS), 2013)",
  "note": "Inconclusive results are not listed. Where a call stands in place of a potency, no number is given. The source made the active and inactive calls. The call rests on the fitted dose curve. Potency means the concentration at half of the fitted maximal effect.",
  "data": [
    {"test": "qHTS for Inhibitors of Cell Surface uPA Generation: Wild-type Protective Antigen (WT-PrAg) Counterscreen for Cherry-picked Compounds", "details": "cells, WT protective antigen toxicity counterscreen; series mostly up to 115 µM", "values": [
      {"smiles": "Cc1ccc(-c2nc(CS(=O)(=O)CC(=O)NCc3cccc(F)c3)c(C)o2)cc1", "Potency": "inactive"},
      {"smiles": "COc1ccc([C@H]2CC(=O)C=C(c3ccc(CNC(=O)OC(C)(C)C)cc3)C2)cc1", "Potency": "inactive"},
      {"smiles": "CCOC(=O)N1CCc2c(sc3nc4n(c(=O)c23)N=C(C)CS4)C1", "Potency": "inactive"},
      {"smiles": "CC1CCCN(C(=O)c2ccc(-c3ccccc3Cl)o2)C1", "note": "(centres undefined)", "Potency": "inactive"},
      {"smiles": "CN(C)c1cccc(C(=O)N(C)C2CCCN(Cc3ccccc3F)C2)c1", "note": "(centres undefined)", "Potency": "23.3 µM (active)"},
      {"smiles": "O=C(C1CCCCN1S(=O)(=O)c1ccc(F)cc1)N1CCN(c2ccccc2F)CC1", "note": "(centres undefined)", "Potency": "inactive"},
      {"smiles": "Cc1ccc(S(=O)(=O)NNC(=O)c2ccc(F)cc2)cc1", "Potency": "inactive"},
      {"smiles": "COc1ccccc1NS(=O)(=O)c1cc(NC(=O)CCc2nc3ccccc3c(=O)[nH]2)ccc1C", "Potency": "inactive"},
      {"smiles": "CC(/C=C1\\SC(=S)N(CCCC(=O)Nc2ccc(C(=O)O)cc2)C1=O)=C\\c1ccccc1", "Potency": "inactive"},
      {"smiles": "CCN(CC)S(=O)(=O)c1cc(NC(=O)COC(=O)C2CCC2)ccc1C", "Potency": "inactive"},
      {"smiles": "O=C(Nn1cnnc1)c1ccc(Cl)cc1", "Potency": "inactive"},
      {"smiles": "Cc1cccc(C)c1NC(=O)c1c(O)c2ccccc2[nH]c1=O", "Potency": "inactive"},
      {"smiles": "NC(=O)c1cc2ccncc2c2ccccc12", "Potency": "inactive"},
      {"smiles": "C[C@@H]1O[C@@H](O[C@@H]2C(=O)c3c(O)cc(O)cc3O[C@H]2c2ccc(O)c(O)c2)[C@H](O)[C@H](O)[C@H]1O", "Potency": "inactive"},
      {"smiles": "Cc1ccn(CCC(=O)N2CCc3ccccc32)n1", "Potency": "inactive"},
      {"smiles": "Cc1ccc(N=C2SCCCN2C(=O)c2cccc(N3C(=O)CCC3=O)c2)cc1Cl", "Potency": "inactive"},
      {"smiles": "COc1cc(CCC(=O)OCC(=O)NCc2ccccc2)cc(OC)c1OC", "Potency": "inactive"},
      {"smiles": "COC(=O)c1c(NC(=O)c2c(OC)cccc2OC)sc2c1C(C(=O)OC)CC2", "note": "(centres undefined)", "Potency": "46.5 µM (active)"},
      {"smiles": "CC(NC(=O)NC1CCCCC1)C(c1cccs1)N1CCN(C)CC1", "note": "(centres undefined)", "Potency": "inactive"},
      {"smiles": "S=C(Nc1ccccc1Cl)N1CCCC(c2ccccc2)=N1", "Potency": "16.5 µM (active)"},
      {"smiles": "O=C(NCCc1ccccc1)C1CCC(=O)N(Cc2cccc(C(F)(F)F)c2)C1", "note": "(centres undefined)", "Potency": "inactive"},
      {"smiles": "COc1cc(F)ccc1S(=O)(=O)n1c(C)nc2ccccc21", "Potency": "inactive"},
      {"smiles": "Cc1ccc(C(=O)NC(=S)Nc2ccc3[nH]c(=O)[nH]c3c2)c(C)c1", "Potency": "inactive"},
      {"smiles": "O=C(CSc1nnnn1-c1cccc(F)c1)Nc1nc2ccccc2s1", "Potency": "inactive"},
      {"smiles": "Cc1ccc(Cl)cc1NC(=O)c1ccccc1OCC(=O)N1CCOCC1", "Potency": "inactive"},
      {"smiles": "CCOc1ccc(CN2CCN(C(=O)Cc3ccccc3)CC2)cc1", "Potency": "inactive"},
      {"smiles": "COc1ccccc1-c1ccc(SCC(=O)NCCc2ccccc2)nn1", "Potency": "inactive"},
      {"smiles": "C[C@H](CO)N1C[C@H](C)[C@@H](CN(C)C(=O)Nc2ccccc2)Oc2ccc(NC(=O)Cn3cnnn3)cc2C1=O", "Potency": "inactive"},
      {"smiles": "CCN(C1CCS(=O)(=O)C1)S(=O)(=O)c1ccc2ccccc2c1", "note": "(centres undefined)", "Potency": "inactive"},
      {"smiles": "Cc1ccc2cccc(OCCCOc3ccccc3CO)c2n1", "Potency": "inactive"},
      {"smiles": "CCOC(=O)N1CCN(C(=O)c2ccc3c(c2)sc2nc(-c4ccc(OC)cc4)cn23)CC1", "Potency": "inactive"},
      {"smiles": "Cc1cc(C)nc(N2N=C(C(F)(F)F)CC2=O)n1", "Potency": "inactive"},
      {"smiles": "CN(C(=O)c1ccccc1C(=O)OCC(=O)NCc1ccccc1)C1CCCCC1", "Potency": "inactive"},
      {"smiles": "CCOc1ccc(C2(C)CC(=O)N(C)C2=O)cc1", "note": "(centres undefined)", "Potency": "inactive"},
      {"smiles": "CCOc1ccc(-n2cnc3scc(-c4ccc(OC)c(OC)c4)c3c2=O)cc1", "Potency": "inactive"},
      {"smiles": "CC(=O)[C@@]1(O)[C@H](C)CC2C3CC=C4CC(OP(=O)(O)O)CC[C@]4(C)C3CC[C@@]21C", "note": "(some centres undefined)", "Potency": "inactive"},
      {"smiles": "Cc1cnc(CNC(=O)C2CCC(=O)N(CCc3cccc(F)c3)C2)[nH]1", "note": "(centres undefined)", "Potency": "inactive"},
      {"smiles": "COc1ccc(/C(N)=N/OC(=O)Cc2ccccc2OC)cc1", "Potency": "inactive"},
      {"smiles": "COc1ccc(Cl)cc1NC(=O)CSc1nc(=O)n(CCN(C)C)c2c1CCCC2", "Potency": "inactive"}
    ]}
  ]
}
